Test results as given in the OligoGym collection.
Note: reference of the scale not given here.

These sequences were tested against TRPM3 (assay: pooled miR-30 sensor sort-seq; sequence = guide strand). Settings: shRNA.
Sequence TTCTATACCACCTTTGTCTTTC has a sensor-assay potency score (higher = more potent) of 0.0572. TAAAATGCTCTTTCTATCCAGG gave a sensor-assay potency score (higher = more potent) of -0.366. Work on AATGTCGTCAACCATGTCGTTC yielded a sensor-assay potency score (higher = more potent) of -1.05. TTATTTTACCATCCTCTCGGGT was tested, and the sensor-assay potency score (higher = more potent) was -0.671. For TATTTTACCATCCTCTCGGGTC, the sensor-assay potency score (higher = more potent) was -0.479. TTGTACAATTCCTCTAGTCTGG showed a sensor-assay potency score (higher = more potent) of -0.181.

Each sequence was assayed against TRPM6 in the same assay as above. Settings: shRNA.
TAAATGTAACAGATGATCCAGT was tested, and the sensor-assay potency score (higher = more potent) was 0.213. In the case of TAAAACTATGACTCCTAGCGAA, the sensor-assay potency score (higher = more potent) is reported as -0.766. In the case of TATGTTATCACAGAGTTCCTGG, the sensor-assay potency score (higher = more potent) is reported as 0.658. With TTGTATTGTAGAGCTCTTCCAG the sensor-assay potency score (higher = more potent) was -0.0378. TTGTTGTTGTTATACTTCCGGA was tested, and the sensor-assay potency score (higher = more potent) was -0.714. For TAGAACTCATAGACTTTCCTGG, the sensor-assay potency score (higher = more potent) was 0.494. TATAGATCAATTTTTGAGCAGC gave a sensor-assay potency score (higher = more potent) of -0.262. TAAGTGAGCAATAGGCTCGTGC was tested, and the sensor-assay potency score (higher = more potent) was -0.42. TTGAGTGTTGTGAGCTTGCTGA gave a sensor-assay potency score (higher = more potent) of -0.408. With TTGAGTAATTCTTCAACTCTTC the sensor-assay potency score (higher = more potent) was -0.179. TGTTCTTTTGACTTCTTCCTTG gave a sensor-assay potency score (higher = more potent) of 0.00322. In the case of TAATTCTTCAACTCTTCTGAGG, the sensor-assay potency score (higher = more potent) is reported as -0.79.

Each sequence was assayed against TRPV1 in the same assay as above. Settings: shRNA.
In the case of TTGAGCAGGAGGATGTAGGTGA, the sensor-assay potency score (higher = more potent) is reported as 1.19. With ATGCTCGTCACAAACTTCGTGT the sensor-assay potency score (higher = more potent) was -0.192. Sequence TAGCTGTCCGTGTAGCTGGCGT has a sensor-assay potency score (higher = more potent) of -0.712. With TAGTAGCTGTCCGTGTAGCTGG the sensor-assay potency score (higher = more potent) was -0.744. ATGTAGACAAACATGAAACGGC was tested, and the sensor-assay potency score (higher = more potent) was -0.484. TTGGTGTTCCAGGTGGTCCAGT gave a sensor-assay potency score (higher = more potent) of -0.829. Work on TTAAGGAAGCTCTTCTCCGTGT yielded a sensor-assay potency score (higher = more potent) of -0.306. TCGCAGATAAACTTCCTCGGGC was tested, and the sensor-assay potency score (higher = more potent) was 0.131. TAGTAGAGCATGTTGGTCCAGC gave a sensor-assay potency score (higher = more potent) of -0.185. In the case of TTGTCTGTGAGGTGCTTCTTGC, the sensor-assay potency score (higher = more potent) is reported as -0.584. With TTGAAGTAGAAGATGCGCTTGA the sensor-assay potency score (higher = more potent) was 0.616. TAACTCGGAAATAGTCTCCAGT showed a sensor-assay potency score (higher = more potent) of 0.133.

These sequences were tested against TSC1 in the same assay as above. Settings: shRNA.
Sequence TAGCATGGTTATCAACACCAAG has a sensor-assay potency score (higher = more potent) of -0.952. With ATATTTAACAACATCAGCCGAG the sensor-assay potency score (higher = more potent) was 0.191. TATTTAACAACATCAGCCGAGA showed a sensor-assay potency score (higher = more potent) of -0.654. In the case of TATCTTTTTCAATACTATCTTC, the sensor-assay potency score (higher = more potent) is reported as -0.463. TGAACTTGCACTCAGACCCTGG was tested, and the sensor-assay potency score (higher = more potent) was -0.099. Sequence TTCCAGGTAATAATCCACCAAG has a sensor-assay potency score (higher = more potent) of -1.16. Work on TAGCTGTCCAACACTGTCCGGG yielded a sensor-assay potency score (higher = more potent) of -0.0259. In the case of TAGAGTGACAGAACCTTTGCTG, the sensor-assay potency score (higher = more potent) is reported as 0.691. TAGATATTGCAGCTTCTTCTTT showed a sensor-assay potency score (higher = more potent) of -0.827. TTCTCTTGTAACTTCAACTGAT gave a sensor-assay potency score (higher = more potent) of 0.432.
